Laboratory results: PubChem BioAssay (EPA / NIEHS)
Several values for one entry are separate records, joined by “and”; a condition that tells them apart may be missing. Equal values may be shown once. Inconclusive results are not listed. Activity calls are given as the source filed them. The calls were made as follows: active = hit-call score of the fitted dose curve at least 0.9, where 1 is the maximum; inconclusive = response in the unintended direction; inactive = score below 0.9.

These molecules were tested against Estrogen receptor beta (Homo sapiens) (UniProt Q92731) (assay: OT_ER_ERbERb_0480: Odyssey Thera (OT) 8-hour HEK293T Protein-Complementation Assay for Estrogen Receptor-beta/-beta Homodimer (AID 2283357);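 also: active means signal gain over DMSO baseline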).
Sequence of Estrogen receptor beta (Homo sapiens) (Q92731 whole entry, looked up, the tested form may be a part): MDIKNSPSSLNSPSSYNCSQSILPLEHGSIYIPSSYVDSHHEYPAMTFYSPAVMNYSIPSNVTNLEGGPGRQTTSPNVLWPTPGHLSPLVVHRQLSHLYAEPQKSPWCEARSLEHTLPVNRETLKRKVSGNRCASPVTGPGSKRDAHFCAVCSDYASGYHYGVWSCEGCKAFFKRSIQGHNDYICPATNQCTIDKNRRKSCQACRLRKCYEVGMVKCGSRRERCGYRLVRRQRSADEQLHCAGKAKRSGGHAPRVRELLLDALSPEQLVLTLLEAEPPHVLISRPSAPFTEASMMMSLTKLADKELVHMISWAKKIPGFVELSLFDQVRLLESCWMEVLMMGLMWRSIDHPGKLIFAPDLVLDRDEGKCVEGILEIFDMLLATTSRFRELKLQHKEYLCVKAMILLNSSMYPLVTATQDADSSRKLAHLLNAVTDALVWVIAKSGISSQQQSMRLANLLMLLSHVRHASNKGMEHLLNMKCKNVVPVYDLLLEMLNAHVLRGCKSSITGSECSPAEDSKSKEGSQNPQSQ
Summary of the method: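 ER-beta LBD homodimer PCA stably expressed in HEK293T; 8 h compound exposure, then formaldehyde fixation and Draq5 staining. Gain in nuclear/cytoplasmic fluorescence intensity versus DMSO vehicle, read on laser scanning cytometer.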

| Compound | outcome | AC50 |
| --- | --- | --- |
| COC(=O)C(C)Oc1ccc(Oc2ccc(Cl)cc2Cl)cc1 (configuration not stated) | inactive |  |
| CCOP(=S)(OCC)SCn1c(=O)oc2cc(Cl)ccc21 | inactive |  |
| CS/C(C)=N/OC(=O)N(C)SN(C)C(=O)O/N=C(\C)SC | inactive |  |
| C=CC1(C)OC(=O)N(c2cc(Cl)cc(Cl)c2)C1=O (configuration not stated) | inactive |  |
| CN(C)C(=S)SSC(=S)N(C)C | inactive |  |
| COc1cnc(OC)n2nc(NS(=O)(=O)c3c(OCC(F)F)cccc3C(F)(F)F)nc12 | inactive |  |
| CCNc1nc(Cl)nc(NC(C)C)n1 | inactive |  |
| CCCCOC(=O)c1ccccc1C(=O)OCCCC |  | 28.8 µM (active) and 38.1 µM (active) and 34.2 µM (active) |
| CC1COC(Cn2cncn2)(c2ccc(Oc3ccc(Cl)cc3)cc2Cl)O1 (configuration not stated) | inactive |  |
| N#CC(CCc1ccc(Cl)cc1)(Cn1cncn1)c1ccccc1 (configuration not stated) | inactive |  |
| CCOC(=O)C(Cl)Cc1cc(-n2nc(C)n(C(F)F)c2=O)c(F)cc1Cl (configuration not stated) | inactive |  |
| CCCCNC(=O)OCC#CI | inactive |  |
